For 14 compounds, NF-kB reporter, IRF reporter and viability score results are on record in the supplement of paper PMC10646978.

Common to all, as to conditions: modulator concentration 10 µM
Assay [1] concerns RAW-Dual (murine macrophage reporter line). As to the kind of experiment: NF-kB reporter (SEAP) activity fold change vs agonist alone; higher = enhanced NF-kB activity. In a few lines: (§1)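 RAW-Dual murine macrophage reporter cells were plated at 50 000 per well in 384-well plates, pin-transferred compound to 10 μM final, and pre-incubated for 1 hour at 37 °C before a PRR agonist was added and the cells incubated overnight. NF-κB activity was read from supernatant SEAP with QUANTI-Blue at 620 nm absorbance, and IRF activity from Lucia luciferase with QUANTI-Luc by luminescence. Each signal was expressed as fold change by dividing by the mean agonist-only control on the same plate. Two replicate plates were averaged, with errors obtained by propagation.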

For assay [2] the test system is unchanged. As to the kind of experiment: IRF reporter (Lucia luciferase) activity fold change vs agonist alone; higher = enhanced IRF activity. The procedure, abridged:
as §1

For assay [3] the test system is unchanged. Nature of the assay: viability score (confluency relative to resting cells, overnight) (fraction); higher = more viable, active = viable (0.7 or more). In a few lines: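 RAW-Dual macrophages in 384-well plates were exposed overnight to compound at 10 μM final. Confluency was imaged with IncuCyte, and two confluency masks were generated with IncuCyte software over all imaged wells. The viability score is confluency expressed relative to resting cells. Compounds were called viable if both masks exceeded 70% of resting cells.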

Setting [4] is: agonist: CpG ODN 1826 0.5 ug/mL.

± gives the standard deviation.

Regarding `Clc1ccc2nsnc2c1NC1=NCCN1` [Prestw-1182], the values for the NF-kB reporter in assay [1] (setting [4]), in assay [1] (agonist: LPS 0.1 ug/mL) and in assay [1] (agonist: MPLA […]) were 1.14 ± 0.1, 1.06 ± 0.085 and 0.958 ± 0.044, respectively. Further, the IRF reporter came out at 0.965 ± 0.044 in assay [2] (agonist: 3'3'-cGAMP 10 ug/mL), 0.93 ± 0.05 in assay [2] (agonist: LPS 0.1 ug/mL) and 1.01 ± 0.13 in assay [2] (agonist: MPLA […]). In addition, the viability score in assay [3] was 0.995 (active).
On to `CNCCc1ccccn1.Cl.Cl`, for which the NF-kB reporter in assay [1] (setting [4]) was determined as 1.19 ± 0.36; in assay [1] (agonist: LPS 0.1 ug/mL) it was 0.956 ± 0.18; in assay [1] (agonist: MPLA […]), 0.964 ± 0.08. The IRF reporter in assay [2] (agonist: 3'3'-cGAMP 10 ug/mL) is 0.946 ± 0.05; in assay [2] (agonist: LPS 0.1 ug/mL), 1.01 ± 0.31; in assay [2] (agonist: MPLA […]), 1 ± 0.13. Further, in assay [3], the viability score is 0.997 (active).
For the compound `CCOc1ccccc1NC(=O)Nc1ccc2c(c1)CCC(=O)N2C`, the results for the NF-kB reporter in assay [1] (setting [4]), in assay [1] (agonist: LPS 0.1 ug/mL) and in assay [1] (agonist: MPLA […]) were 1.91 ± 0.14, 1.41 ± 0.11 and 0.99 ± 0.057, respectively. Besides, the IRF reporter in assay [2] (agonist: 3'3'-cGAMP 10 ug/mL) was 0.404 ± 0.025; in assay [2] (agonist: LPS 0.1 ug/mL), 0.282 ± 0.032; in assay [2] (agonist: MPLA […]), 0.389 ± 0.079. For the same compound, the viability score in assay [3] was 0.933 (active).
`CC1=NN(c2ccc(C)c(C)c2)C(=O)/C1=N\Nc1cccc(-c2cccc(C(=O)O)c2)c1O.NCCO.NCCO`: the NF-kB reporter in assay [1] (setting [4]) worked out at 1.63 ± 0.31; in assay [1] (agonist: LPS 0.1 ug/mL) it was 1.28 ± 0.23; in assay [1] (agonist: MPLA […]) it was 1.49 ± 0.14. Also, the IRF reporter was found to be 0.601 ± 0.019 in assay [2] (agonist: 3'3'-cGAMP 10 ug/mL), 1.16 ± 0.098 in assay [2] (agonist: LPS 0.1 ug/mL) and 1.2 ± 0.11 in assay [2] (agonist: MPLA […]). Moreover, the viability score in assay [3] was 0.861 (active).
Consider `O=C(O)/C=C/c1ccc(Cn2ccnc2)cc1`, for which the NF-kB reporter in assay [1] (setting [4]) came out at 0.812 ± 0.079; in assay [1] (agonist: LPS 0.1 ug/mL) it was 0.873 ± 0.05; in assay [1] (agonist: MPLA […]) it was 1.07 ± 0.093. Moreover, the IRF reporter in assay [2] (agonist: 3'3'-cGAMP 10 ug/mL) worked out at 1.02 ± 0.062; in assay [2] (agonist: LPS 0.1 ug/mL), 1.16 ± 0.067; in assay [2] (agonist: MPLA […]), 1.13 ± 0.12. Also, in assay [3], the viability score was 1.01 (active).
Consider `Cc1ccccc1C(=O)Nc1nc(C(C)(C)C)cs1`, for which the NF-kB reporter turned out to be 0.519 ± 0.056 in assay [1] (setting [4]), 0.997 ± 0.047 in assay [1] (agonist: LPS 0.1 ug/mL) and 1.12 ± 0.11 in assay [1] (agonist: MPLA […]). For the same compound, the IRF reporter turned out to be 0.777 ± 0.047 in assay [2] (agonist: 3'3'-cGAMP 10 ug/mL), 1.23 ± 0.13 in assay [2] (agonist: LPS 0.1 ug/mL) and 1.35 ± 0.13 in assay [2] (agonist: MPLA […]). Moreover, the viability score in assay [3] is 1 (active).
For the compound `Nc1nc2c(ncn2C2CC(O)C(CO)O2)c(=O)[nH]1` (stereo not drawn), the NF-kB reporter in assay [1] (setting [4]) turned out to be 0.96 ± 0.089; in assay [1] (agonist: LPS 0.1 ug/mL) it was 0.787 ± 0.059; in assay [1] (agonist: MPLA […]) it was 0.93 ± 0.089. For the same compound, the IRF reporter in assay [2] (agonist: 3'3'-cGAMP 10 ug/mL) was found to be 1.02 ± 0.043; in assay [2] (agonist: LPS 0.1 ug/mL), 1.26 ± 0.2; in assay [2] (agonist: MPLA […]) it was 1.36 ± 0.28. Besides, in assay [3], the viability score was 1.02 (active).
As for `COC(=O)N[C@H](C(=O)N1CCC[C@H]1c1ncc(-c2ccc(-c3ccc(-c4cnc([C@@H]5CCCN5C(=O)[C@@H](NC(=O)OC)C(C)C)[nH]4)cc3)cc2)[nH]1)C(C)C.Cl.Cl`, the results for the NF-kB reporter in assay [1] (setting [4]), in assay [1] (agonist: LPS 0.1 ug/mL) and in assay [1] (agonist: MPLA […]) were 0.437 ± 0.029, 0.513 ± 0.032 and 0.759 ± 0.045, respectively. For the same compound, the values for the IRF reporter in assay [2] (agonist: 3'3'-cGAMP 10 ug/mL), in assay [2] (agonist: LPS 0.1 ug/mL) and in assay [2] (agonist: MPLA […]) were 1.27 ± 0.042, 1.85 ± 0.48 and 1.99 ± 0.46, respectively. The viability score in assay [3] was 0.204 (inactive).
`COc1cc2c3cc1Oc1cc(ccc1O)OC1c4c(cc(OC)c(O)c4Oc4ccc(cc4)CC3N(C)CC2)CCN1C` (stereo not drawn): the NF-kB reporter was determined as 0.191 ± 0.011 in assay [1] (setting [4]), 1.05 ± 0.064 in assay [1] (agonist: LPS 0.1 ug/mL) and 1.03 ± 0.084 in assay [1] (agonist: MPLA […]). Moreover, the results for the IRF reporter in assay [2] (agonist: 3'3'-cGAMP 10 ug/mL), in assay [2] (agonist: LPS 0.1 ug/mL) and in assay [2] (agonist: MPLA […]) were 0.793 ± 0.034, 1.47 ± 0.23 and 1.34 ± 0.13, respectively. Besides, the viability score in assay [3] is 0.995 (active).
For `COc1cc(C)ccc1NC(=O)Cc1csc(NC(=O)Nc2ccccc2OC)n1`, the NF-kB reporter came out at 1.32 ± 0.14 in assay [1] (setting [4]), 1.02 ± 0.074 in assay [1] (agonist: LPS 0.1 ug/mL) and 0.887 ± 0.1 in assay [1] (agonist: MPLA […]). Besides, the IRF reporter in assay [2] (agonist: 3'3'-cGAMP 10 ug/mL) came out at 0.978 ± 0.063; in assay [2] (agonist: LPS 0.1 ug/mL) it was 0.793 ± 0.059; in assay [2] (agonist: MPLA […]) it was 0.818 ± 0.26. Also, the viability score in assay [3] was 1 (active).
With `COCCCNC(=O)C1CCCN(c2ccc(Sc3ccc(Br)cc3)nn2)C1` (stereo not drawn), the NF-kB reporter in assay [1] (setting [4]) came to 0.99 ± 0.1; in assay [1] (agonist: LPS 0.1 ug/mL), 1.1 ± 0.095; in assay [1] (agonist: MPLA […]), 1.15 ± 0.11. The values for the IRF reporter in assay [2] (agonist: 3'3'-cGAMP 10 ug/mL), in assay [2] (agonist: LPS 0.1 ug/mL) and in assay [2] (agonist: MPLA […]) were 0.84 ± 0.03, 0.966 ± 0.076 and 0.779 ± 0.2, respectively. The viability score in assay [3] is 0.993 (active).
On to `CCc1ccc2ncc(C#N)c(Nc3cc(OC)c(OC)c(OC)c3)c2c1.Cl`, for which the NF-kB reporter in assay [1] (setting [4]) came to 1.37 ± 0.071; in assay [1] (agonist: LPS 0.1 ug/mL) it was 1.24 ± 0.17; in assay [1] (agonist: MPLA […]), 0.931 ± 0.066. For the same compound, the IRF reporter in assay [2] (agonist: 3'3'-cGAMP 10 ug/mL) came to 0.712 ± 0.038; in assay [2] (agonist: LPS 0.1 ug/mL), 0.607 ± 0.078; in assay [2] (agonist: MPLA […]), 0.725 ± 0.17. Besides, the viability score in assay [3] is 0.903 (active).
With `COc1cc(C=NNc2ccc(C(=O)O)cc2)cc(Br)c1O`, the NF-kB reporter in assay [1] (setting [4]) stood at 1.16 ± 0.13; in assay [1] (agonist: LPS 0.1 ug/mL), 0.97 ± 0.062; in assay [1] (agonist: MPLA […]) it was 1.09 ± 0.1. Also, the IRF reporter in assay [2] (agonist: 3'3'-cGAMP 10 ug/mL) was found to be 0.198 ± 0.006; in assay [2] (agonist: LPS 0.1 ug/mL) it was 0.241 ± 0.061; in assay [2] (agonist: MPLA […]), 0.223 ± 0.035. In addition, the viability score in assay [3] was 1 (active).
Turning to `COc1ccc(-c2coc3cc(O)cc(O)c3c2=O)cc1`, the NF-kB reporter in assay [1] (setting [4]) amounted to 1.87 ± 0.54; in assay [1] (agonist: LPS 0.1 ug/mL), 1.27 ± 0.083; in assay [1] (agonist: MPLA […]), 1.73 ± 0.13. The figures for the IRF reporter in assay [2] (agonist: 3'3'-cGAMP 10 ug/mL), in assay [2] (agonist: LPS 0.1 ug/mL) and in assay [2] (agonist: MPLA […]) were 0.919 ± 0.071, 1.32 ± 0.18 and 1.37 ± 0.14, respectively. For the same compound, in assay [3], the viability score was 0.623 (inactive).
